# PubChem BioAssay AID1159580 (chemical genetic matrix, 2015)
# Among all 5,500 compounds or so, about 2,000 (36%) were called active. Inconclusive results (about 18%) are left out. This is one part of the list. Unmarked numbers belong to inactive results. Cut-off read from the data, not from the text of the source: active = normalized growth mostly below about 0.91 (no sharp cut-off); inconclusive = no clear call, values can overlap the other calls; inactive = mostly above about 0.92.
# Experiment: chemical genetic growth profiling, strain panel (AID 1159580);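 note: tested at 20 µM; growth read once vehicle control cultures reached saturation at 30 °C; 1 = growth at the plate median or of vehicle wells; lower values mean less growth of the strain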
# Conditions: S. cerevisiae deletion strains, growth OD
# [1] = locus YAL013W, strain DEP1, active compounds read low
# [2] = locus YBR229C, strain ROT2, active compounds read low
# [3] = locus YCL061C, strain MRC1, active compounds read low
# [4] = locus YDL101C, strain DUN1, active compounds read low
# [5] = locus YDL134C, strain PPH21, active compounds read low
# [6] = locus YDR150W, strain NUM1, active compounds read low
# [7] = locus YEL061C, strain CIN8, active compounds read low
# [8] = locus YGR078C, strain PAC10, active compounds read low
# [9] = locus YHR030C, strain SLT2, active compounds read low
# [10] = locus YHR087W, strain rtc3, active compounds read low
# [11] = locus YJR043C, strain POL32, active compounds read low
# [12] = locus YJR075W, strain HOC1, active compounds read low
# [13] = locus YKL190W, strain CNB1, active compounds read low
# [14] = locus YLR039C, strain RIC1, active compounds read low
# [15] = locus YLR058C, strain SHM2 (second series), active compounds read low
# [16] = locus YLR085C, strain ARP6, active compounds read low
# [17] = locus YLR262C, strain YPT6, active compounds read low
# [18] = locus YML094W, strain GIM5, active compounds read low
# [19] = locus YMR219W, strain ESC1, active compounds read low
# [20] = locus YMR263W, strain SAP30, active compounds read low
# [21] = locus YMR307W, strain GAS1, active compounds read low
# [22] = locus YNL153C, strain GIM3, active compounds read low
# [23] = locus YNL298W, strain CLA4 (second series), active compounds read low
# [24] = locus YNL322C, strain KRE1, active compounds read low
# [25] = locus YNR030W, strain Alg12, active compounds read low
# [26] = locus YPL055C, strain LGE1, active compounds read low
# [27] = locus YPL241C, strain CIN2, active compounds read low
# [28] = locus YPR135W, strain CTF4, active compounds read low
# [29] = locus YGR229C, strain SMI1, active compounds read low
smiles,measurement,setting,value
FC(F)(F)c1cnc(N2CCN(C(=S)Nc3ccccc3)CC2)c(Cl)c1,normalized growth,[1],0.989
same,normalized growth,[2],1.01
same,normalized growth,[3],1
same,normalized growth,[4],0.999
same,normalized growth,[5],1.01
same,normalized growth,[6],0.963
same,normalized growth,[7],0.985
same,normalized growth,[8],0.993
same,normalized growth,[9],1.05
same,normalized growth,[10],1.03
same,normalized growth,[11],0.986
same,normalized growth,[12],1.02
same,normalized growth,[13],1.01
same,normalized growth,[14],0.984
same,normalized growth,[15],1.02
same,normalized growth,[16],1.03
same,normalized growth,[17],1.02
same,normalized growth,[18],0.952
same,normalized growth,[19],1.02
same,normalized growth,[20],0.982
same,normalized growth,[21],1
same,normalized growth,"locus YNL128W, strain TEP1, active compounds read low",1.01
same,normalized growth,[22],0.972
same,normalized growth,[23],0.976
same,normalized growth,[24],1.01
same,normalized growth,[25],1
same,normalized growth,"locus YOL006C, strain TOP1, active compounds read low",0.894
same,normalized growth,[26],0.938
same,normalized growth,[27],0.955
same,normalized growth,[28],0.981
Cc1cc(C)cc(NC(=S)N2CCN(c3ncc(C(F)(F)F)cc3Cl)CC2)c1,normalized growth,[1],1
same,normalized growth,[2],1.01
same,normalized growth,[3],1
same,normalized growth,[4],1
same,normalized growth,[5],0.986
same,normalized growth,[6],0.997
same,normalized growth,[7],1.01
same,normalized growth,[8],1
same,normalized growth,[29],0.976
same,normalized growth,[9],1.02
same,normalized growth,[10],1.01
same,normalized growth,[11],1.01
same,normalized growth,[12],0.996
same,normalized growth,[13],0.98
same,normalized growth,[14],1.04
same,normalized growth,[15],1.01
same,normalized growth,[16],0.99
same,normalized growth,[17],1.03
same,normalized growth,[18],1.02
same,normalized growth,[19],0.999
same,normalized growth,[20],1
same,normalized growth,[21],0.907
same,normalized growth,[22],1.01
same,normalized growth,[23],1.06
same,normalized growth,[24],0.998
same,normalized growth,[25],1.02
same,normalized growth,[26],1.03
same,normalized growth,[27],0.886
same,normalized growth,[28],1
CC(C)c1ccccc1NC(=S)N1CCN(c2ncc(C(F)(F)F)cc2Cl)CC1,normalized growth,[1],1.02
same,normalized growth,[2],0.995
same,normalized growth,[4],0.985
same,normalized growth,[6],1.02
same,normalized growth,[7],1.01
same,normalized growth,[8],1.01
same,normalized growth,[29],0.963
same,normalized growth,[9],0.976
same,normalized growth,[10],1.02
same,normalized growth,[11],0.995
same,normalized growth,[12],0.972
same,normalized growth,[14],0.761 (active)
same,normalized growth,[15],0.977
same,normalized growth,[16],1.1
same,normalized growth,[17],0.736 (active)
same,normalized growth,[18],1.04
same,normalized growth,[19],0.992
same,normalized growth,[20],0.991
same,normalized growth,[22],1.02
same,normalized growth,[23],0.984
same,normalized growth,[24],0.998
same,normalized growth,[25],1.02
same,normalized growth,[26],1.13
same,normalized growth,[27],1.07
same,normalized growth,[28],1.17
